Data on 15 compounds can be found in ChEMBL document CHEMBL1961873, “Compounds: GSK PKIS; Assays: Nanosyn kinase panel” (2012).

Structures are written as SMILES.

For experiment [1], the target named is Casein kinase I isoform gamma-2 (Homo sapiens) (UniProt P78368). Conditions: at 1 µM.
Experiment [2] has as its target Casein kinase I isoform gamma-3 (Homo sapiens) (UniProt Q9Y6M4). The following applies: at 0.1 µM.
The target is the same in experiment [3]. Conditions: at 1 µM.
The target of experiment [4] is Cyclin-dependent kinase 1 (Homo sapiens) (UniProt P06493). Conditions: at 0.1 µM.
Cyclin-dependent kinase 1 (Homo sapiens), sequence (P06493 whole entry, looked up): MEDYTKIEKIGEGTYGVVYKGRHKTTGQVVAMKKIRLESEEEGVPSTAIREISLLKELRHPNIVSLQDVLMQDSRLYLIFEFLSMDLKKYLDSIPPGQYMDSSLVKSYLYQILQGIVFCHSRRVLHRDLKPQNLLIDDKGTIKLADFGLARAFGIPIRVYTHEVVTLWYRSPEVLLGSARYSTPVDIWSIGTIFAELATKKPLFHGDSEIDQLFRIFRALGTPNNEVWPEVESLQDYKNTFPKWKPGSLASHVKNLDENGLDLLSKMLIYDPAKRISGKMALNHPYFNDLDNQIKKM
For experiment [5] the target is unchanged. Conditions: at 1 µM.
In experiment [6] the target is Cyclin-dependent kinase 2 (Homo sapiens) (UniProt P24941). Conditions: at 0.1 µM.
Experiment [7] has the same target. Conditions: at 1 µM.
The target is the same in experiment [8]. Conditions: at 0.1 µM. This is another data set of the same source.
Experiment [9] has the same target. Conditions: at 1 µM. This is another data set of the same source.
Experiment [10] has as its target CDK3/Cyclin E (Homo sapiens) (UniProt P24864+Q00526). Conditions: at 0.1 µM.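 Note: reported percentages are mean inhibition values.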

CDK3/Cyclin E (Homo sapiens), sequence (P24864 whole entry, looked up): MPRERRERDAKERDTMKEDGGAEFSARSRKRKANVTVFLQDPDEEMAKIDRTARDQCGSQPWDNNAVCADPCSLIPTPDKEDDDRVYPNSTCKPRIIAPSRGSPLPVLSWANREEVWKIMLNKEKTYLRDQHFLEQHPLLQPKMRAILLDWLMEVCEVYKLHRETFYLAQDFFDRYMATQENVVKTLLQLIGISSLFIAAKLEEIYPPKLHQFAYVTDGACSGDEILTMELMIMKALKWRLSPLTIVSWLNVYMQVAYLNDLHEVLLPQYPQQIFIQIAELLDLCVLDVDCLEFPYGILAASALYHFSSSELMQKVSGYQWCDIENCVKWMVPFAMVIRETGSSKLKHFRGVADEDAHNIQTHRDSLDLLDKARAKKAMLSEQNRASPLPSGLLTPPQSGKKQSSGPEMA
CDK3/Cyclin E (Homo sapiens), sequence (Q00526 whole entry, looked up): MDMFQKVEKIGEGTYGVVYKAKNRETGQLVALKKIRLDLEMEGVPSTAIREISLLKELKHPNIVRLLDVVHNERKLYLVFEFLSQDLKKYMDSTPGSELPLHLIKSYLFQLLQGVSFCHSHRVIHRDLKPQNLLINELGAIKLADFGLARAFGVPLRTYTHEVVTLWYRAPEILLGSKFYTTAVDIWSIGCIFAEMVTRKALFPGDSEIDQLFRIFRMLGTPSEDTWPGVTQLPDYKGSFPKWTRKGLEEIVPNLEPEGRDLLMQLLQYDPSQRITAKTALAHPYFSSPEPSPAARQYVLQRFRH
Casein kinase I isoform gamma-2 (Homo sapiens), sequence (P78368 whole entry, looked up, canonical isoform): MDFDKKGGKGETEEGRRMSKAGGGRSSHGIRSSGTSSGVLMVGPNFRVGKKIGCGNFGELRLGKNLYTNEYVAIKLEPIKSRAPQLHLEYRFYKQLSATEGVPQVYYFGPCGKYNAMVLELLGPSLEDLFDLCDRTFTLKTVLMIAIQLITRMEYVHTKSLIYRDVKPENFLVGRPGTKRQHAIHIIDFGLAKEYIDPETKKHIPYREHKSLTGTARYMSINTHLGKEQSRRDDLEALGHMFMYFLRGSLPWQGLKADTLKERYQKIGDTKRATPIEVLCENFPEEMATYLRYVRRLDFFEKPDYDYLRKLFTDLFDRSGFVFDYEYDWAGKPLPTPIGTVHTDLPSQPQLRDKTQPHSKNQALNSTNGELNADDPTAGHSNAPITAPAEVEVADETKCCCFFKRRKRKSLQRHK
Casein kinase I isoform gamma-3 (Homo sapiens), sequence (Q9Y6M4 whole entry, looked up, canonical isoform): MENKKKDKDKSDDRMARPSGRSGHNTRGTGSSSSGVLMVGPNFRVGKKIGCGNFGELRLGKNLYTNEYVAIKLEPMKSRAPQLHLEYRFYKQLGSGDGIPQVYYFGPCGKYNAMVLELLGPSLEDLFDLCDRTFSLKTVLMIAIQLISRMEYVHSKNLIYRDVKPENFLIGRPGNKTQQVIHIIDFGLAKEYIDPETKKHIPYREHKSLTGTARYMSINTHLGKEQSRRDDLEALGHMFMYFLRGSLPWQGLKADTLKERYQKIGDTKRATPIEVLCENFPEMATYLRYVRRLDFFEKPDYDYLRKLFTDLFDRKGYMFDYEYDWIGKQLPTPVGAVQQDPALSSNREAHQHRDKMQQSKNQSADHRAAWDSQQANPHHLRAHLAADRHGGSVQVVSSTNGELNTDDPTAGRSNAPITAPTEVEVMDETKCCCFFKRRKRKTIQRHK

Turning to `NS(=O)(=O)c1cccc(N/C=C2\C(=O)Nc3ccccc32)c1`, the inhibition in experiment [1] came to 12.7%; in [2], 5.4%; in experiment [3], 14%; in experiment [4], 2.85%; in experiment [5], 7.45%; in experiment [6], 4.87%. The inhibition in experiment [7] came out at 8.39%; in experiment [8] it was 5.07%; in experiment [9], 16%; in [10] it was 4.56%.
For `CCN1CCC(C(=O)Nc2n[nH]c3nnc(-c4cccc(F)c4F)cc23)CC1`, the inhibition is -0.17% in [1]; 0.17% in experiment [2]; 1.35% in experiment [3]; 3.89% in experiment [4]; 22.6% in [5]; 3.86% in experiment [6]. Also, the inhibition in [7] was 20.4%; in [8], 3.75%; in experiment [9], 12.4%; in experiment [10], 2.37%.
In the case of `FC(F)(F)CNc1nccc(-c2cnn3ncccc23)n1`, the inhibition in experiment [1] amounted to 14.1%; in experiment [2] it was 3.44%; in [3] it was 10.6%; in experiment [4] it was 4.59%; in experiment [5] it was 29.1%; in experiment [6] it was 1.79%. The inhibition in [7] turned out to be 14.1%; in experiment [8], 4.11%; in experiment [9] it was 16.4%; in experiment [10], 1.36%.
For the compound `CCCNc1cccc(-n2ncc3c(N/N=C/c4ccncc4)ncnc32)c1`, the inhibition in experiment [1] was 1.01%; in experiment [2], 1.29%; in experiment [3], 0.9%; in [4], 2.68%; in [5], 22.5%; in experiment [6], 7.1%. The inhibition was determined as 42.1% in [7], 1.17% in experiment [8], 9.16% in experiment [9] and 0.47% in [10].
`CCOc1ccc2c(-c3ccnc(Nc4cc(OC)cc(C(F)(F)F)c4)n3)cnn2n1`: the inhibition was 2.72% in [1]; -2.09% in experiment [2]; 2.37% in experiment [3]; 2.86% in [4]; 12.1% in [5]; 2.24% in experiment [6]. Also, the inhibition in experiment [7] came to 12.5%; in experiment [8], 1.37%; in experiment [9], 11.9%; in experiment [10], 3.56%.
As to `NS(=O)(=O)c1ccc(N/N=C2\C(=O)Nc3cccc(CCc4ccncc4)c32)cc1`, the inhibition in experiment [1] amounted to 0.54%; in [2] it was 0.32%; in experiment [3], 0.29%; in [4], 9.4%; in experiment [5] it was 21.9%; in experiment [6], 51.4%. Besides, the inhibition in experiment [7] was found to be 71.6%; in [8] it was 53.5%; in experiment [9], 67.7%; in experiment [10], 32.4%.
Regarding `CCS(=O)(=O)c1ccc(OC)c(Nc2ncc(-c3cccc(C(C)=O)c3)o2)c1`, the inhibition in experiment [1] stood at 1.92%; in experiment [2], 1.93%; in experiment [3] it was 1.37%; in [4], 0.64%; in [5], 1.52%; in experiment [6] it was 1.87%. The inhibition in [7] stood at 6.76%; in experiment [8], 3.84%; in [9] it was 8.73%; in experiment [10], 0.35%.
Consider `NC(=O)c1ccc2c(-c3ccnc(NCCCO)n3)c(-c3ccc(F)cc3)nn2c1`, for which the inhibition was 19.9% in experiment [1]; 8.09% in experiment [2]; 29% in experiment [3]; 1.5% in experiment [4]; 1.54% in [5]; -0.03% in experiment [6]. For the same compound, the inhibition in experiment [7] worked out at 1.7%; in [8] it was 3.22%; in experiment [9], 4.45%; in experiment [10], 2.38%.
For the compound `CS(=O)(=O)CCNCc1ccoc1-c1ccc2ncnc(Nc3ccc(OCc4ccccc4)cc3)c2c1`, the inhibition in [1] is 0.93%; in experiment [2], 1.14%; in [3], 0.44%; in [4], -0.72%; in [5] it was 1.35%; in experiment [6], 1.48%. Moreover, the inhibition in [7] was 3.32%; in experiment [8], 1.98%; in [9], 3.45%; in [10], -1.56%.
For `Cn1c(-c2nonc2N)nc2cnccc21`, the inhibition in experiment [1] turned out to be 3.42%; in experiment [2], 1.53%; in experiment [3], 2.15%; in experiment [4], 1.15%; in experiment [5], 4.4%; in experiment [6], 2.01%. In addition, the inhibition in [7] came to 11.2%; in experiment [8] it was 3.69%; in experiment [9] it was 11.6%; in [10], 6.05%.
In the case of `OCCCNc1nccc(-c2c(-c3ccc(F)cc3)nn3cc(C(F)(F)F)ccc23)n1`, the inhibition amounted to 4.56% in experiment [1]; 1.62% in experiment [2]; 7.33% in [3]; 1.54% in experiment [4]; 2.59% in experiment [5]; 0.91% in experiment [6]. The inhibition was -3.65% in experiment [7], 0.52% in experiment [8], 3.87% in experiment [9] and 1.49% in experiment [10].
As to `CC1(C)CC(n2cnc(-c3ccc(F)cc3)c2-c2ccnc(N)n2)CC(C)(C)N1`, the inhibition in experiment [1] is 0.56%; in experiment [2], -0.9%; in experiment [3], 5.01%; in experiment [4], -0.29%; in experiment [5], 0.21%; in [6] it was 1.22%. Besides, the inhibition in [7] stood at 0.26%; in experiment [8], 1.34%; in experiment [9] it was 0.26%; in experiment [10] it was 2.06%.
Turning to `CNC(=O)c1sc(-n2cnc3cc(OC)c(OC)cc32)cc1OCc1ccccc1C(F)(F)F`, the inhibition in experiment [1] was 3.65%; in experiment [2], 3.86%; in experiment [3] it was 4.26%; in experiment [4] it was 0.69%; in experiment [5], 2.03%; in [6] it was 0.22%. Further, the inhibition was 1.77% in experiment [7], 2.17% in experiment [8], 3.8% in experiment [9] and 0.35% in experiment [10].
Take `COc1ccccc1-c1cc(/C=C2\C(=O)Nc3ncc(Br)cc32)cc(Br)c1O`: the inhibition was determined as 6.34% in experiment [1]; 4.08% in experiment [2]; 3.37% in experiment [3]; 3.53% in experiment [4]; 5.31% in experiment [5]; 2.84% in [6]. Also, the inhibition is -1.47% in experiment [7], 7.89% in [8], 9.34% in experiment [9] and 5.76% in [10].
As for `COC(=O)Nc1nc2cc(Oc3ccc(NC(=O)Nc4ccccc4)cc3)ccc2[nH]1`, the inhibition came to 1.9% in [1]; 0.58% in experiment [2]; 1.63% in experiment [3]; 1.24% in experiment [4]; 1.72% in [5]; 1.21% in experiment [6]. Moreover, the inhibition in experiment [7] was found to be 0.35%; in experiment [8] it was 1.69%; in experiment [9], 3.15%; in experiment [10], 2.16%.

The inhibition is the relative decrease from the control value, in per cent.
